From PubChem BioAssay AID434947 (Broad Institute, 2010)
Among all 2,200 compounds or so, about 15 (0.7%) were called active.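 The calls were made as follows: active = fitted half-maximal concentration for loss of luminescence signal no more than a set limit of log units above the top tested concentration; inconclusive = flat fit with 30 to 70% signal loss, or invalid fit; inactive = half-maximal concentration above that set limit.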 For the sample, actives were picked, then their nearest neighbours and some compounds at random.

experiment: ADP-Glo luciferase signal interference – biochemical, luminescence, cell-free, homogeneous, artefact control for GSK3beta inhibitor project, dose response (AID 434947); details: Cell-free ADP-Glo reagents, 5 uM ADP;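 also: kinase-free counter screen of ADP-Glo detection reagents for GSK3beta hits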

EC50, inactive:
CCN1CCc2c(sc(NC(=O)Cc3ccccc3)c2C(N)=O)C1 > 30 µM
Cc1cc(C(=O)OCCN2C(=O)c3ccccc3C2=O)c2ccccc2n1 > 30 µM
COc1ccc(NC(=O)c2sc(SC)nc2N)cc1 > 30 µM
CCCCn1nc(NC(=O)COC)c2cc3cc(OC)ccc3nc21 > 30 µM
CC(=O)Oc1cc(C)cc2oc(=O)cc(-c3ccccc3)c12 > 30 µM
COc1ccc2occ(C(=O)c3cccs3)c2c1 > 30 µM
CC1(C)CC2CC(C)(CN2S(=O)(=O)c2ccc(C(=O)Nc3ccc(Cl)c(S(=O)(=O)N4CCOCC4)c3)cc2)C1 (stereo unspecified) > 30 µM
CCOC(=O)CCCSc1nnc(CCCCCN2C(=O)c3cccc4cccc(c34)C2=O)o1 > 30 µM
CCCn1nc(NC(=O)C(C)C)c2cc3cc(OC)ccc3nc21 > 30 µM
CCOC(=O)c1nnn(-c2nonc2N)c1CSc1ccc(C)cc1 > 30 µM
CN(C)Cc1c(O)ccc2c(=O)c(-c3ccccc3)c(C(F)(F)F)oc12 > 30 µM
Cc1ccc(S(=O)(=O)CC(=O)c2cc3cccc(C)c3oc2=O)cc1 > 30 µM
COc1ccc(-c2nn(-c3ccccc3)cc2N)cc1 > 30 µM
Cc1csc2c(=O)n(CCO)c(=O)[nH]c12 > 30 µM
Cc1ccccc1-c1nc(CN2CCC(C(=O)N3CCN(c4ccccn4)CC3)CC2)c(C)o1 > 30 µM
CCOc1ccc(/C=N/Nc2ccccn2)cc1OC > 30 µM
CNc1nc(N)c([N+](=O)[O-])c(NCC2CCCO2)n1 (stereo unspecified) > 30 µM
O=C(CN(Cc1cccs1)C(=O)CCC(=O)Nc1ccccn1)NCc1ccccc1 > 30 µM
CCNC(=S)Nc1ccc2cn[nH]c2c1 > 30 µM
COc1cccc(/C=N/Nc2cc(Cl)nc(C)n2)c1O > 30 µM
COC(=O)c1cn(NC(=O)c2cccnc2)c(=O)c2ccccc12 > 30 µM
COCc1c(C(=O)Nc2ccc(Cl)cc2F)oc2ccccc12 > 30 µM
CSc1nc(N)c2c3c(sc2n1)CN(C)CC3 > 30 µM
COCCOc1ccc(C(F)(F)F)cc1NC(=O)COC(=O)c1cc[n+]([O-])cc1 > 30 µM
COCCn1c(SCC(=O)Nc2ccc(Cl)c(S(=O)(=O)N(C)C)c2)nc2ccccc21 > 30 µM
c1ccc(OCCCn2nnc(-c3ccncc3)n2)cc1 > 30 µM
O=C(/C=C/c1ccc2ccccc2c1)c1ccoc1 > 30 µM
COc1cccc(C(=O)Nc2ccc(C(=O)NCC(C)C)cc2)c1 > 30 µM
CCc1ccc(CNC(=O)C2CCC(=O)N(CCc3ccc(Cl)cc3)C2)nc1 (stereo unspecified) > 30 µM
CCCc1cc(=O)[nH]c(SCCOc2ccc(OCC)cc2)n1 > 30 µM
CC1(C)CC(=O)C2=C(C1)Nc1ccccc1NC2c1ccc(F)cc1 (stereo unspecified) > 30 µM
CCc1nnc(NC(=O)c2cc(-c3ccccc3)nn2-c2ccccc2)s1 > 30 µM
CN(Cc1c(C(=O)N/N=C/c2cccc(F)c2)nnn1-c1nonc1N)c1ccccc1 > 30 µM
CC(OC(=O)c1nsc(Cl)c1Cl)C(=O)NCc1ccco1 (stereo unspecified) > 30 µM
Cc1ccc2c(c1)cc1c(=O)n(CC(=O)NCCN3CCCC3)nc(C)n12 > 30 µM
CC(C)N1CCc2c(sc(NC(=O)CCS(=O)(=O)c3ccccc3)c2C(N)=O)C1 > 30 µM
Cn1c(SCC(=O)NC2CCCCC2)nnc1-c1ccccn1 > 30 µM
N#CCCn1cc(/C=N/O)c(-c2cccc([N+](=O)[O-])c2)n1 > 30 µM
O=C(O)c1ccccc1N/N=C\c1ccnc2ccccc12 > 30 µM
COc1cccc(C(N)=O)c1 > 30 µM
COc1ccc(-c2nn(-c3ccccc3)cc2CO)cc1OC > 30 µM
Cc1[nH]nc2c1C(c1cccs1)C1=C(CCCC1=O)N2 (stereo unspecified) > 30 µM
CC(C)(C)C(=O)COC(=O)c1ccc(O)cc1 > 30 µM
CC1=NN(C(=O)CCc2ccc3c(c2)OCO3)C(O)(C(F)(F)F)C1 (stereo unspecified) > 30 µM
CC1CCN(Cc2c(C(=O)N/N=C/c3ccccc3O)nnn2-c2nonc2N)CC1 > 30 µM
COc1cccc(Nc2nc(-c3ccccc3)nc3ccccc23)c1 > 30 µM
Nc1nc(NCCc2ccccc2)nc(NCCO)c1[N+](=O)[O-] > 30 µM
Cc1ccc(S(=O)(=O)NNC(=O)c2cccc(O)c2)cc1 > 30 µM
CCc1ccc(/C=N/NC(=O)c2nnn(-c3nonc3N)c2CN2CCc3ccccc32)cc1 > 30 µM
Cc1cc(C)c(C)c(S(=O)(=O)Nc2ccccc2C(=O)NCCCn2ccnc2)c1C > 30 µM
Cc1ccc(C(=O)O/N=C\c2ccc(N3CCCCC3)c([N+](=O)[O-])c2)cc1 > 30 µM
COc1ccc(-c2cc(C(=O)N3CCN(C(=O)c4ccco4)CC3)[nH]n2)cc1 > 30 µM
NC1=NC(=Nc2ccccc2)c2ccccc21 > 30 µM
O=C(c1cccs1)c1coc2ccc(O)c(CN(CCO)CCO)c12 > 30 µM
Cc1ccc(-c2cc(C(=O)NCCc3ccccn3)c3ccccc3n2)c(C)c1 > 30 µM
O=C(CCc1ccccc1)Nc1ccc2c(c1)OCCO2 > 30 µM
CCOC(=O)c1nnn(-c2nonc2N)c1CN(CC)CC > 30 µM
CCOC(=O)c1cnc2c(C)cccc2c1Nc1ccc(N2CCOCC2)cc1 > 30 µM
COc1ccc(/C=C2/Sc3ccc(C(=O)NCCN4CCCCCC4)cc3NC2=O)cc1 > 30 µM
O=C(COc1ccccc1[N+](=O)[O-])N/N=C/c1ccccn1 > 30 µM
Cc1cc(NC(=O)CSc2nnc(C3CC3)n2Cc2ccccc2)no1 > 30 µM
